According to PMC5700166:

Columns and labels:
Assay in all cases: protein-binding microarray (PBM); PBM: ~300 nM protein, 6 mM HEPES pH 7.8, 80 mM KCl, 0.5 mM EDTA, 0.5 mM EGTA, 6% glycerol, 35 ng/ul poly-dIdC, 1% milk, 1 h, room temperature; Ap Aiptasia and Nv Nematostella (sea anemones) / Co Capsaspora / Aq Amphimedon (sponge) / Dm Drosophila / Hu human; RHD is the Rel homology domain; high values mean tight binding
Conditions in all cases: dsDNA, one strand shown
[1] = biological target: T1, GST-Ap-NF-kB RHD (Exaiptasia pallida (Aiptasia), UniProt A0A913YAJ5 2-422)
T1 sequence: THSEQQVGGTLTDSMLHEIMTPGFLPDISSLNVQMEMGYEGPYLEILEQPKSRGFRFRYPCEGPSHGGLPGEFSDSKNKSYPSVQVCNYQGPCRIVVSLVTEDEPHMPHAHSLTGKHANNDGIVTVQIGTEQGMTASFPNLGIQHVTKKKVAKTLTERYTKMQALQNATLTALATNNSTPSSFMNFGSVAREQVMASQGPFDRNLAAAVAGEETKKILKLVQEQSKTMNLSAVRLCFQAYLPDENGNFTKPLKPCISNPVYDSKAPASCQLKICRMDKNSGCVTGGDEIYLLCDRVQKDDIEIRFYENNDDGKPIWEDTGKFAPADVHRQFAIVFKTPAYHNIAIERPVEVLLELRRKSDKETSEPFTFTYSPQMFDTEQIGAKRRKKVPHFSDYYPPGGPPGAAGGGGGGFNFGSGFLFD

[2] = biological target: T2, GST-Nv-NF-kB (Cys allele) (Nematostella vectensis, UniProt E5G601 2-411)
T2 sequence: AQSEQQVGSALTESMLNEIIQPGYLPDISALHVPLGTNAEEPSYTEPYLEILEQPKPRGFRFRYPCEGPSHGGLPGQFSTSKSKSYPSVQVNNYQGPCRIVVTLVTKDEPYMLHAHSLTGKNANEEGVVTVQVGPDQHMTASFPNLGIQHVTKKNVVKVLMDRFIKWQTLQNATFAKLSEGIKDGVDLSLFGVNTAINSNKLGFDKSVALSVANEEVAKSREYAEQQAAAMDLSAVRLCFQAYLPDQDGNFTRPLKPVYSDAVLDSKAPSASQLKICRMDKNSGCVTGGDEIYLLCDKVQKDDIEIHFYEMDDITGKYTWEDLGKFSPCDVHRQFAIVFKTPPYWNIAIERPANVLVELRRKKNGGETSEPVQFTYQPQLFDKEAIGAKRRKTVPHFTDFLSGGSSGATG

[3] = biological target: T3, GST-Co-NF-kB (Capsaspora owczarzaki, UniProt F1ARL5 200-546)
T3 sequence: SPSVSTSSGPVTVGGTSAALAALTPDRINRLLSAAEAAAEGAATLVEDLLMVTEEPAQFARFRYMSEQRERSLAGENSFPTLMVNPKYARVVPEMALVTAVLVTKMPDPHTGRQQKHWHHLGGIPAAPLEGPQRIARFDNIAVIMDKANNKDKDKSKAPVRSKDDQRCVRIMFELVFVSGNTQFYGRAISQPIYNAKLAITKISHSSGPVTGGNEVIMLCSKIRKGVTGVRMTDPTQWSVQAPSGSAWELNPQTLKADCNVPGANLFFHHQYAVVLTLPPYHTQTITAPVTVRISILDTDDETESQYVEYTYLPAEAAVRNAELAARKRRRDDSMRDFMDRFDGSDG

[4] = biological target: T4, GST-Dm-Relish (Drosophila melanogaster, UniProt Q94527 99-473)
T4 sequence: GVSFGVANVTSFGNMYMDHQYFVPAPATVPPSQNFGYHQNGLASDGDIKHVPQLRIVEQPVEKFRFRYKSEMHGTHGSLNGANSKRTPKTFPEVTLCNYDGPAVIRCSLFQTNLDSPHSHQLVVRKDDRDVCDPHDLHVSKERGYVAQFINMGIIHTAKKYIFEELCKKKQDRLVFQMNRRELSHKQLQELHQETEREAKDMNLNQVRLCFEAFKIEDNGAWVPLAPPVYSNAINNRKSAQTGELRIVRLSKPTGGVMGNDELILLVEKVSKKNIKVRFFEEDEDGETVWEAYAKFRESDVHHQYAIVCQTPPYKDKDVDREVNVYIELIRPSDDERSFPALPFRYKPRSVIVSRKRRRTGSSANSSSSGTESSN

[5] = biological target: T5, GST-Aq-NF-kB (Amphimedon queenslandica, UniProt A9Y5G7 2-389)
T5 sequence: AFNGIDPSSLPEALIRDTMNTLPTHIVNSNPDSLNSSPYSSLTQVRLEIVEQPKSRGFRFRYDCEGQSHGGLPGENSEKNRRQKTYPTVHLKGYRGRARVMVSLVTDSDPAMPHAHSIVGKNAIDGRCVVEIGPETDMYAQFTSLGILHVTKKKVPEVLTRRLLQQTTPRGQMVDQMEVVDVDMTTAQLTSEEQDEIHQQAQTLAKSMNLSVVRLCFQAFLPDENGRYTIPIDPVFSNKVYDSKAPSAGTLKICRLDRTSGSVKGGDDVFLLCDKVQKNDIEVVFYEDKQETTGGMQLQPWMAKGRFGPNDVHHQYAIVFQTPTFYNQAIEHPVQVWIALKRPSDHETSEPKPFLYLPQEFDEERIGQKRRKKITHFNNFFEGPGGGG

[6] = biological target: GST-Hu-p50 (Homo sapiens, UniProt P19838 7-356)
Sequence of GST-Hu-p50 (P19838 7-356): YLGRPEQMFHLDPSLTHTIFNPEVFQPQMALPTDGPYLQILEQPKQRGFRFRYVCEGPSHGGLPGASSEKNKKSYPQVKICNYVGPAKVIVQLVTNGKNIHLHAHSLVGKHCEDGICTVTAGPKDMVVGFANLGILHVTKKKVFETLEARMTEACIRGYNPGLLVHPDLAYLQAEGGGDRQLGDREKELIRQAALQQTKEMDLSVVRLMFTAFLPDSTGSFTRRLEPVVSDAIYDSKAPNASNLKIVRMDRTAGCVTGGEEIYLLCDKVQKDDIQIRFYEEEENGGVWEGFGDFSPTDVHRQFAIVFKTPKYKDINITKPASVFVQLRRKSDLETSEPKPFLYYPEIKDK

CCGATTAACATCAGGGAAATTAATGATGTTAATCGGGTCTTGATTCGCTTGACGCTGCTG
binding signal [1]: 3.37 z-score
binding signal [2]: 5.52 z-score
binding signal [3]: 4.18 z-score
binding signal [4]: 2.54 z-score
binding signal [5]: 4.81 z-score
binding signal [6]: 4.27 z-score

CCGATTAACATCAGAAAAATCCCTGATGTTAATCGGGTCTTGATTCGCTTGACGCTGCTG
binding signal [1]: 5.42 z-score
binding signal [2]: 6.84 z-score
binding signal [3]: 2.27 z-score
binding signal [4]: 9.03 z-score
binding signal [5]: 7.2 z-score
binding signal [6]: 5.46 z-score

CCGATTAACATCAGACAACCCCCTGATGTTAATCGGGTCTTGATTCGCTTGACGCTGCTG
binding signal [1]: 5.23 z-score
binding signal [2]: 4.47 z-score
binding signal [3]: 1.95 z-score
binding signal [4]: 5.15 z-score
binding signal [5]: 4.98 z-score
binding signal [6]: 5.28 z-score

CCGATTAACATCAGAAACTTCCCTGATGTTAATCGGGTCTTGATTCGCTTGACGCTGCTG
binding signal [1]: 4.46 z-score
binding signal [2]: 5.22 z-score
binding signal [3]: 2.41 z-score
binding signal [4]: 4.16 z-score
binding signal [5]: 5.51 z-score
binding signal [6]: 4.25 z-score

CCGATTAACATCAAAGAGTCCCCTGATGTTAATCGGGTCTTGATTCGCTTGACGCTGCTG
binding signal [1]: 6.56 z-score
binding signal [2]: 6.17 z-score
binding signal [3]: 3.49 z-score
binding signal [4]: 6.3 z-score
binding signal [5]: 5.8 z-score
binding signal [6]: 5.88 z-score

CCGATTAACATCAGGGGGAGCACTGATGTTAATCGGGTCTTGATTCGCTTGACGCTGCTG
binding signal [1]: 5.93 z-score
binding signal [2]: 3.91 z-score
binding signal [3]: 6.25 z-score
binding signal [4]: 7.14 z-score
binding signal [5]: 5.5 z-score
binding signal [6]: 4.89 z-score

CCGATTAACATCACAGAAACCCCTGATGTTAATCGGGTCTTGATTCGCTTGACGCTGCTG
binding signal [1]: 5.66 z-score
binding signal [2]: 4.62 z-score
binding signal [3]: 1.21 z-score
binding signal [4]: 6.6 z-score
binding signal [5]: 4.61 z-score
binding signal [6]: 5.39 z-score

CCGATTAACATCAAAAACCACCCTGATGTTAATCGGGTCTTGATTCGCTTGACGCTGCTG
binding signal [1]: 4.27 z-score
binding signal [2]: 3.46 z-score
binding signal [3]: 2.76 z-score
binding signal [4]: 7.76 z-score
binding signal [5]: 4.53 z-score
binding signal [6]: 5.64 z-score

CCGATTAACATCAAAATCACCCCTGATGTTAATCGGGTCTTGATTCGCTTGACGCTGCTG
binding signal [1]: 4.66 z-score
binding signal [2]: 2.97 z-score
binding signal [3]: 5.02 z-score
binding signal [4]: 5.22 z-score
binding signal [5]: 3.41 z-score
binding signal [6]: 4.39 z-score

CCGATTAACATCAGGGGGGAGACTGATGTTAATCGGGTCTTGATTCGCTTGACGCTGCTG
binding signal [1]: 5.88 z-score
binding signal [2]: 4.78 z-score
binding signal [3]: 6.95 z-score
binding signal [4]: 3.61 z-score
binding signal [5]: 4.79 z-score
binding signal [6]: 6.44 z-score

CCGATTAACATCAGGGATGCCCCTGATGTTAATCGGGTCTTGATTCGCTTGACGCTGCTG
binding signal [1]: 6.96 z-score
binding signal [2]: 8.09 z-score
binding signal [3]: 1.84 z-score
binding signal [4]: 9.08 z-score
binding signal [5]: 8.39 z-score
binding signal [6]: 5.89 z-score

CCGATTAACATCAAACTCCCCCGTGATGTTAATCGGGTCTTGATTCGCTTGACGCTGCTG
binding signal [1]: 6.89 z-score
binding signal [2]: 5.44 z-score
binding signal [3]: 7.66 z-score
binding signal [4]: 5.92 z-score
binding signal [5]: 5.84 z-score
binding signal [6]: 6.48 z-score

CCGATTAACATCAAAACACCCCTTGATGTTAATCGGGTCTTGATTCGCTTGACGCTGCTG
binding signal [1]: 3.63 z-score
binding signal [2]: 2.54 z-score
binding signal [3]: 2 z-score
binding signal [4]: 4.19 z-score
binding signal [5]: 4.03 z-score
binding signal [6]: 4.32 z-score

CCGATTAACATCAAACCACCCCCTGATGTTAATCGGGTCTTGATTCGCTTGACGCTGCTG
binding signal [1]: 3.91 z-score
binding signal [2]: 3.14 z-score
binding signal [3]: 3.81 z-score
binding signal [4]: 2.92 z-score
binding signal [5]: 3.77 z-score
binding signal [6]: 4.3 z-score

CCGATTAACATCAAGGGGGATACTGATGTTAATCGGGTCTTGATTCGCTTGACGCTGCTG
binding signal [1]: 6.74 z-score
binding signal [2]: 4.59 z-score
binding signal [3]: 4.72 z-score
binding signal [4]: 3.41 z-score
binding signal [5]: 4.99 z-score
binding signal [6]: 5.48 z-score

CCGATTAACATCAAAAAATCCCTTGATGTTAATCGGGTCTTGATTCGCTTGACGCTGCTG
binding signal [1]: 6.16 z-score
binding signal [2]: 7.58 z-score
binding signal [3]: 1.77 z-score
binding signal [4]: 8.1 z-score
binding signal [5]: 7.46 z-score
binding signal [6]: 5.47 z-score

CCGATTAACATCAGGGGGGAGAATGATGTTAATCGGGTCTTGATTCGCTTGACGCTGCTG
binding signal [1]: 6 z-score
binding signal [2]: 4.08 z-score
binding signal [3]: 7.95 z-score
binding signal [4]: 3.85 z-score
binding signal [5]: 4.82 z-score
binding signal [6]: 6.41 z-score

CCGATTAACATCAGGGGGAGGGATGATGTTAATCGGGTCTTGATTCGCTTGACGCTGCTG
binding signal [1]: 4.44 z-score
binding signal [2]: 4.45 z-score
binding signal [3]: 5.87 z-score
binding signal [4]: 3.28 z-score
binding signal [5]: 4.21 z-score
binding signal [6]: 4.01 z-score

CCGATTAACATCAAAACACCCCCTGATGTTAATCGGGTCTTGATTCGCTTGACGCTGCTG
binding signal [1]: 6.39 z-score
binding signal [2]: 5.71 z-score
binding signal [3]: 5.54 z-score
binding signal [4]: 6.95 z-score
binding signal [5]: 6.53 z-score
binding signal [6]: 6.04 z-score

CCGATTAACATCAGGGGGTTAAATGATGTTAATCGGGTCTTGATTCGCTTGACGCTGCTG
binding signal [1]: 4.33 z-score
binding signal [2]: 4.07 z-score
binding signal [3]: 3.62 z-score
binding signal [4]: 5.86 z-score
binding signal [5]: 4.49 z-score
binding signal [6]: 4.29 z-score

CCGATTAACATCAGGGGGGAACATGATGTTAATCGGGTCTTGATTCGCTTGACGCTGCTG
binding signal [1]: 6.4 z-score
binding signal [2]: 4.35 z-score
binding signal [3]: 9.73 z-score
binding signal [4]: 4.25 z-score
binding signal [5]: 5.22 z-score
binding signal [6]: 5.4 z-score

CCGATTAACATCAAATAAGCCCCTGATGTTAATCGGGTCTTGATTCGCTTGACGCTGCTG
binding signal [1]: 3.57 z-score
binding signal [2]: 5.54 z-score
binding signal [3]: 1.15 z-score
binding signal [4]: 4.29 z-score
binding signal [5]: 5.74 z-score
binding signal [6]: 4.31 z-score

CCGATTAACATCAGGGGGAGTACTGATGTTAATCGGGTCTTGATTCGCTTGACGCTGCTG
binding signal [1]: 6.52 z-score
binding signal [2]: 4.73 z-score
binding signal [3]: 5.82 z-score
binding signal [4]: 9.03 z-score
binding signal [5]: 6.58 z-score
binding signal [6]: 5.94 z-score

CCGATTAACATCACAAATACCCCTGATGTTAATCGGGTCTTGATTCGCTTGACGCTGCTG
binding signal [1]: 5.46 z-score
binding signal [2]: 4.42 z-score
binding signal [3]: 4.04 z-score
binding signal [4]: 3.75 z-score
binding signal [5]: 4.3 z-score
binding signal [6]: 5.3 z-score

CCGATTAACATCAGGGTAATTTATGATGTTAATCGGGTCTTGATTCGCTTGACGCTGCTG
binding signal [1]: 4.07 z-score
binding signal [2]: 6.3 z-score
binding signal [3]: 3.64 z-score
binding signal [4]: 3.68 z-score
binding signal [5]: 6.31 z-score
binding signal [6]: 4.9 z-score

CCGATTAACATCAAATACCCCCCTGATGTTAATCGGGTCTTGATTCGCTTGACGCTGCTG
binding signal [1]: 7.87 z-score
binding signal [2]: 5.54 z-score
binding signal [3]: 6.37 z-score
binding signal [4]: 6.76 z-score
binding signal [5]: 6.24 z-score
binding signal [6]: 5.42 z-score
